Screens: PubChem BioAssay, National Center for Advancing Translational Sciences (NCATS)
TRPML1 ag: agonists of human TRPML1 channel | Q9GZU1 | TRPML1-expressing cells, Ca2+ dye fluorescence, FDSS | activation, % (no concentration beside the values) | hit rate 0.12% among 410,000; in the data active = activation above about 50%; inconclusive = mostly about 30% to 49%; note: 0% is about no effect
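Agonist activity was taken from a 110 s kinetic Ca2+ dye read on the FDSS after pinning compounds onto TRPML1-DL cells. The cells were seeded at 1,500/well with Tet inducer, incubated about 16 h, then dye-loaded at room temperature.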
TRHR PAM: allosteric enhancers of human TRH receptor; P34981; hit rate 0.66% among 360,000; TRHR cells, fluo-8 calcium fluorescence, EC20 TRH enhancement; enhancement, % at 2 µM; in the data active = enhancement above about 30%; note: 0% is about no effect
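Enhancer read-out: after compound pinning and an initial kinetic agonist-mode read, an EC20 of TRH (10 nM final) was injected and fluo-8 calcium signal (Ex 480/Em 530) followed at 1 s/cycle for 100 cycles in TRHR-expressing cells.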
PTAP TSG101 blk: blocks PTAP/TSG101 interaction to inhibit HIV-1 budding. Q99816. Fluorescence polarization, FITC-PTAP peptide / Tsg101 binding. Potency, µM (top dose mostly 115 µM), inactives show at the top dose activity change, negative = inhibition, hits mostly inhibitors. 340,000 tested, under 10 active. AID 493005; active = well fitted inhibition curve with a large enough effect in the main read-out, with a control signal flat, not every such curve was filed as active; inconclusive = small, poorly fitted or top-dose-only effect, or effect the other way, or a change in a side signal; inactive = no such curve, though single readings can be large or run the other way; note: potency is the fitted concentration of half-maximal effect; % of control where 0% means no effect
Target sequence (Q99816 whole entry, looked up): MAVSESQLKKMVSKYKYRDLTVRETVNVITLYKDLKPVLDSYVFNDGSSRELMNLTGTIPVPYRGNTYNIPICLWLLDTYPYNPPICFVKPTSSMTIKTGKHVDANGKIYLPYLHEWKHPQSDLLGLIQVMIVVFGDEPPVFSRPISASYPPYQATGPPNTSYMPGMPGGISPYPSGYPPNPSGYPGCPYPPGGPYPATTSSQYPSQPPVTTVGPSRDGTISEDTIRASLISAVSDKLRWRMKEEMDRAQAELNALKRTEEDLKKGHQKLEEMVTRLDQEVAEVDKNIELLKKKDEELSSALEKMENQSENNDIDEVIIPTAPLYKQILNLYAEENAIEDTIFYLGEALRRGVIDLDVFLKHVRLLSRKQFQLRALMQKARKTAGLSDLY
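Steps: Tsg101 binding domain dispensed (10 uM final), compounds pinned in DMSO, FITC-labeled PTAP-motif peptide added (50 nM final); after 20 min binding at room temperature, polarization measured.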
TRPML1 blocker: inhibitors of human TRPML1 channel. Q9GZU1. AID 624415. hit rate 0.02% among 390,000. activity change, negative = inhibition, % (test concentration not listed). TRPML1-inducible cells, Ca2+ dye fluorescence, FDSS; hits give low values; inhibition of EC80 agonist-evoked calcium signal; in the data active = activity change below about -50%; inconclusive = between about -30% and that limit;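 note: stimulus is agonist 54-4 at its EC80 concentration; % is set by controls: 0 for no effect and ±100 for the full control effect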
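Calcium fluorescence in TRPML1-DL cells induced overnight with Tet: a 110 s read after compound pin addition, then a 110 s antagonist read after challenge with 54-4 at 4 uM final (EC80).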
TRHR ag: activates the human TRH receptor; P34981; TRHR cells, calcium flux fluo-8, FDSS agonist mode; activation, % at 2 µM; hit rate 0.18% among 360,000; in the data active = activation above about 30%; note: 0% is about no effect
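Steps: seed TRHR cells overnight; add fluo-8 no-wash Ca dye, RT 30 min–1.5 h; record 10 s baseline; pin-transfer compounds; monitor fluorescence 1 cycle/s for the agonist window. Calcium increases flag candidate agonists.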
Active calls of the source: *. A selection: hits, their analogues and other compounds. The true share with any hit is near 0.81%.

Screening COc1cccc(Cn2cc(N)cn2)c1 returned TRPML1 ag 1, TRHR PAM 32*, PTAP TSG101 blk -1%, TRPML1 blocker 2 and TRHR ag 0.
CCc1cc2c(cc3c(=O)n(CC(=O)N4CCCCC4)ncn32)s1 was read as TRPML1 ag -1, TRHR PAM 0, TRPML1 blocker -13 and TRHR ag 0.
For Cc1csc(NC(=O)CSc2ncnc3ccccc23)n1 the results were TRPML1 ag 1, TRHR PAM -3, PTAP TSG101 blk 0%, TRPML1 blocker -2 and TRHR ag 0.
For CC(=O)NN1C(=O)/C(=C\c2ccc(O)cc2)SC1=S the results were TRPML1 ag 5, TRHR PAM -3, PTAP TSG101 blk 24%, TRPML1 blocker 34 and TRHR ag 13.
CCN(CC)CC(=O)c1c(C)n(C)c2ccc(OC)cc12 was read as TRPML1 ag 0.
`CCOc1ccc(NC(=O)Nc2cnccn2)cc1` gave TRPML1 ag 0, TRHR PAM 36*, PTAP TSG101 blk 0%, TRPML1 blocker 21 and TRHR ag 0.
For CCSCCOC(=O)C1=C(C)NC(=O)NC1c1ccc2c(c1)OCO2 (configuration not stated) the results were TRPML1 ag -1, TRHR PAM 37*, PTAP TSG101 blk -6%, TRPML1 blocker 10 and TRHR ag 0.
COC(=O)c1cnn2c1C(=O)N(Cc1cccs1)CC2 was read as TRPML1 ag -1, TRHR PAM 34*, PTAP TSG101 blk -7%, TRPML1 blocker 2 and TRHR ag 0.
For Cn1c2ccsc2c2cnn(Cc3ccccc3F)c(=O)c21 the results were TRHR PAM -3 and TRHR ag -2.
`CSCCC(NS(=O)(=O)c1ccc2c(c1)oc(=O)n2C)C(=O)N1CCN(c2cccc(Cl)c2)CC1` (configuration not stated) gave TRPML1 ag 2, TRHR PAM 38*, TRPML1 blocker -2 and TRHR ag 0.
`Cn1nc(-c2ccccc2)c2nc3ccccc3nc21` gave TRPML1 ag 12, TRHR PAM 1, PTAP TSG101 blk inconclusive, TRPML1 blocker -4 and TRHR ag 55*.
`O=C(CN1C(=O)COc2ccc(S(=O)(=O)N3CCOCC3)cc21)N1CCN(c2ccccc2F)CC1` gave TRPML1 ag 2, TRHR PAM 33*, TRPML1 blocker -15 and TRHR ag 0.
For CN(C)c1ccc(C2=Cc3ccccc3C2)cc1 the results were TRPML1 ag 0.
For CC1CCN(C(=O)Cn2cnc3c(cnn3C(C)(C)C)c2=O)CC1 the results were TRPML1 ag -1, TRHR PAM 30*, PTAP TSG101 blk -4%, TRPML1 blocker 5 and TRHR ag 0.
O=[N+]([O-])c1ccc(O/N=[N+](\[O-])N2CCN(c3ccccc3)CC2)c([N+](=O)[O-])c1 was read as TRPML1 ag 1 and TRPML1 blocker 45.
Screening CN1CCC(N(C)S(=O)(=O)c2ccc(Cl)cc2)CC1 returned TRPML1 ag 0, TRHR PAM 35*, PTAP TSG101 blk -4%, TRPML1 blocker -8 and TRHR ag 0.
`CCN(CC)S(=O)(=O)c1ccc(NC(=O)CSc2nnc3c(n2)[nH]c2ccccc23)cc1` gave TRPML1 ag 0.
`O=C(C=Cc1ccc2c(c1)OCO2)c1ccccc1` gave TRPML1 ag -1, PTAP TSG101 blk 0% and TRPML1 blocker 9.
CCN1C(=S)SC(=O)C1=C1C=C(C)N(Cc2ccco2)C(C)=C1 was read as TRPML1 ag 59*, TRHR PAM 3, PTAP TSG101 blk 3%, TRPML1 blocker -6 and TRHR ag 0.
